Screening data from PubChem BioAssay.
hcDAF12 agonist: H. contortus DAF-12 activation, primary screen; HEK293 hcDAF-12 lit1-tk-luc reporter, luminescence; 0% DMSO, 100% Δ7-dafachronic acid; activation, % at 6.8 µM; hit rate 1.4% among 370,000; AID 652067;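 active = activation above the mean of all tested compounds plus 3 SD, cut at about 5.5% in these data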
hgDAF-12 ag: hgDAF-12 agonism, primary luciferase screen. HEK293 GAL4-hgDAF12 UAS-luciferase reporter, agonist luminescence; normalized to butyrate control. AID 687014. hit rate 1.8% among 370,000. activation, % at 6.8 µM;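 active = activation above a cutoff set at the mean of all screened compounds plus 3 SD, cut at about 10% in these data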
DAX1 inh-1: NR0B1 (DAX1) inhibition; inhibition, % at 6.75 µM; P51843; hit rate 0.99% among 340,000; AID 504766; HEK293 Gal4-DAX1 luciferase reporter, luminescence;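 active = inhibition above the mean over all tested compounds plus 3 SD, cut at about 4.2% in these data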;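 also: inhibition shows as a rise in luminescence from relieved DAX1 repression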
Target sequence (P51843 207-470 limits assumed): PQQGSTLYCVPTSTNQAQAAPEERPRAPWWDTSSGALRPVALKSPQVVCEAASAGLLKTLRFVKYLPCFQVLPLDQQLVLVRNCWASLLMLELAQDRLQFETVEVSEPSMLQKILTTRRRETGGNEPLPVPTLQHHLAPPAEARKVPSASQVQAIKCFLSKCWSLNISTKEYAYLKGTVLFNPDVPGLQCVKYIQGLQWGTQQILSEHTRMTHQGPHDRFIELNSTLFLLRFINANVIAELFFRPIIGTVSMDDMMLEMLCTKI
ssDAF-12 act: S. stercoralis DAF-12 activation, primary screen; hit rate 1% among 370,000; HEK293 ssDAF-12/GRIP1 lit1-tk-luc reporter, luminescence; % of 3 µM dafachronic acid response; AID 652126; activation, % at 6.8 µM;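 active = activation above the mean over all tested compounds plus 3 SD, cut at about 0.9% in these data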
DAX1 inh-2: inhibitors of DAX1 repression of SF-1 activated StAR promoter; HEK293T StAR-luciferase reporter, SF-1/DAX-1 repression relief; inhibition, % at 6.8 µM; hit rate 1.1% among 370,000;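 active = inhibition above the mean over all tested compounds plus 3 SD, cut at about 3.6% in these data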;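 also: higher inhibition means more luminescence from relief of DAX-1 repression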
A number is an active result; – = inactive; · = not tested or not shown. Sampled rows, rich in hits. Any-hit rate of the full collection: about 4.1%.

SMILES	hcDAF12 agonist	hgDAF-12 ag	DAX1 inh-1	ssDAF-12 act	DAX1 inh-2
O=C(NNC(=O)c1cnccn1)c1ccc(Cl)cc1	–	–	5.8	–	–
COc1ccc(NC(=O)CCCc2ccccc2)cc1OC	–	–	4.2	–	–
CCCN(CCC)CCCNC(=O)c1cc2c(=O)n(C)c3ccccc3c2n1C	–	–	7.8	–	5.0
Cc1nn(C)cc1/C=N/NC(=O)c1ccco1	–	–	4.9	–	–
CCN1CCN(C(=O)C2=CC(c3ccc(C)cc3)=NS(=O)(=O)N2C)CC1	–	–	4.5	–	–
Cc1c(S(=O)(=O)N2CCCCC2)c(=O)n(C)c(=O)n1C	–	–	4.3	–	–
O=C(COC(=O)Cc1cccc(C(F)(F)F)c1)NC1CCS(=O)(=O)C1 (stereo not drawn)	–	–	–	–	–
COc1cc(/C=N/Nc2ccc(C(=O)O)cc2)cc(OC)c1OC	–	–	4.3	–	–
O=C(CN1C(=O)NC2(CCCCCC2)C1=O)Nc1ccccc1[N+](=O)[O-]	–	–	–	–	–
COc1ccc(C2C(C(C)=O)=C(O)C(=O)N2c2ccc(C)cc2)cc1 (stereo not drawn)	–	–	4.5	–	–
CCCc1ccc(OCc2ccc(C(=O)O)o2)c(OC)c1	–	–	–	–	–
CCOC(=O)CCCCCC(=O)Nc1ccc2c(c1)C(=O)N([C@@H](C)CO)C[C@H](C)[C@H](CN(C)C(=O)NC(C)C)OCCCC[C@H](C)O2	–	–	–	–	–
COc1ccc(-c2csc(C(O)c3ccccc3)n2)cc1 (stereo not drawn)	–	–	·	–	3.8
N#Cc1ccc(Cl)cc1NC(=O)CN1C(=O)C(=O)N(CCC2=CCCCC2)C1=O	–	–	–	1.2	–
O=[N+]([O-])c1ccc(Cl)c(C[n+]2cccc3ccccc32)c1	–	–	–	1.5	–
Cc1ccc(Nc2ncccc2C(=O)NCc2cccs2)c(C)c1	–	–	–	–	–
CC(C)CCN1CCC(CN2C(=O)C(=O)NC[C@@H]2CC(C)C)CC1	–	–	·	–	–
CC(C)(C)OC(=O)N/N=C\c1ccc(OC(=O)c2ccco2)cc1	6.2	11.3	–	–	–
O=C(Nc1ccc(C(O)(C(F)(F)F)C(F)(F)F)cc1)c1ccc(Cl)c([N+](=O)[O-])c1	–	–	–	–	–
O=C(NCc1ccccc1)c1cc2ccc(O)cc2oc1=O	–	–	–	–	–
Cc1ccc(C=NNC(=O)CSc2nc3sc4c(c3c(=O)n2-c2ccccc2)CCCC4)s1	–	–	·	–	–
Cc1ccn2c(C(=O)N/N=C\c3cccs3)c(C)nc2c1	–	–	–	–	–
O=C(NC1CCCCCCC1)C1CCCN(S(=O)(=O)c2cnc[nH]2)C1 (stereo not drawn)	–	–	–	–	–
Clc1ccc(-c2cnc3ccccc3n2)cc1	–	–	–	–	–
NC(=O)c1cc2ccc(O)cc2oc1=Nc1ccccc1	–	12	–	–	–
SMILES	hcDAF12 agonist	hgDAF-12 ag	DAX1 inh-1	ssDAF-12 act	DAX1 inh-2
Cc1ccc(NC(=O)CSc2ncccn2)cc1F	–	–	5.7	–	–
CCOC(=O)N1CCN(C(=O)Nc2ccc3nc(C)sc3c2)CC1	–	–	–	–	–
CCOc1cc(N2CCOCC2)c(OCC)cc1NS(=O)(=O)c1ccc2c(c1)CC(=O)N2	–	–	–	–	–
COc1ccc(CNC(=O)CNC(=O)CNS(=O)(=O)c2ccc(C)c(C)c2)cc1	–	–	–	0.9	–
COc1ccc(N2CCN(CCNS(=O)(=O)c3cccs3)CC2)cc1	–	–	·	–	–
O=C(NCc1ccccc1)[C@@H]1CCCN1C(=O)[C@H]1CCCN1C(=O)c1ccc(OC(F)(F)F)cc1	–	–	·	–	–
Nc1ccc(N=Nc2ccccc2)cc1[N+](=O)[O-]	5.6	12.1	–	3.0	–
O=C(NNC(=O)c1ccc(NC(=O)C2CC2)cc1)c1ccc(F)cc1	–	–	–	–	–
O=C(O)Cc1nn(Cc2ccc(Cl)cc2)c(=O)c2ccccc12	–	–	9.0	–	–
O=C1NC[C@H](CCCCN2C[C@H](Cc3ccccc3)N(CC3CCCCC3)C(=O)C2=O)N(CCC2CCCCC2)C1=O	–	–	·	1.4	–
COc1ccc(CNC(=O)Cc2csc(Nc3nc(=S)[nH]c4ccccc34)n2)cc1	–	–	–	1.0	–
O=S1(=O)CC2c3ccccc3CCN2CN1Cc1ccccc1 (stereo not drawn)	–	–	·	–	–
COc1cc(/C=N/n2c(-c3cc(-c4ccccc4)n[nH]3)n[nH]c2=S)ccc1OCc1ccccc1	–	–	·	–	–
COc1ccc([N+](=O)[O-])cc1NC(=S)NC(C)=O	–	–	8.8	–	–
O=C(Nc1ccc(NC(=O)c2cc3ccccc3o2)cc1)c1ccco1	–	–	–	–	–
CCc1cc(=O)oc2cc(OCC(=O)N3CCC[C@H]3C(=O)O)ccc12	–	–	–	–	–
Cc1onc(-c2c(Cl)cccc2Cl)c1C(=O)N1CCCc2ccccc21	–	–	–	–	–
OCCN(Cc1ccccc1)CC(O)COc1ccc(-c2ccccc2)cc1 (stereo not drawn)	–	–	–	–	–
C[C@H](CO)N1C[C@H](C)[C@@H](CN(C)Cc2ccccc2F)Oc2ncc(Br)cc2C1=O	–	–	–	–	–
Cc1ccc(-c2[nH]c3ccccc3c2SCCNC(=O)c2cc3ccccc3oc2=O)cc1	6.5	–	–	–	–
CCOc1ccc(CN(C)CC(=O)Nc2cc(C)c(C)cc2[N+](=O)[O-])cc1	–	–	–	–	–
COc1ccc(Cc2nc3ccc(C(=O)N4CCN(C)C(C)C4)cc3o2)cc1OC (stereo not drawn)	–	–	–	–	–
O=c1[nH]c2ccccc2nc1-c1cccs1	–	–	–	–	–
Cn1c(=O)[nH]c(=O)c2c1nc(CN1CCN(c3cccc(Cl)c3)CC1)n2CCc1ccccc1	–	–	–	–	–
O=C(CCNC(=O)c1ccc([N+](=O)[O-])cc1)Nc1ccc(F)cc1	–	–	–	–	–
SMILES	hcDAF12 agonist	hgDAF-12 ag	DAX1 inh-1	ssDAF-12 act	DAX1 inh-2
O=c1oc2ccccc2cc1-c1nnc(NCc2ccco2)s1	–	11.8	–	–	3.9
CCON1C(=O)C(C)(C)N(OCC)C(=O)C1(C)C	–	–	–	–	–
O=C(CSCC(=O)N1CCCCC1)OCC(=O)c1c[nH]c2ccccc12	–	–	–	1.3	–
Cc1nc2cc(C(=O)N3CCN(C(=O)C(C)(C)C)CC3)ccc2n1C1CCCC1	–	–	·	–	–
O=C(C[n+]1ccccc1)N1c2ccccc2Sc2ccccc21	–	–	4.5	–	–
O=C(Cn1c(-c2cncs2)nc2ccccc21)N1CCCCC1	–	–	·	–	–
CSc1ccc(/C=C(\NC(=O)c2ccccc2)C(=O)NCCN2CCOCC2)cc1	–	–	5.2	–	–
CCCOc1ccc(-c2nc(SCc3ccccc3)[nH]c(=O)c2C#N)cc1OC	–	–	–	4.3	–
O=C(NCCC1=CCCCC1)c1ccc(CN2CCOCC2)cc1	–	–	–	0.9	–
CC(C)c1cc(C(C)C)c(S(=O)(=O)NCC(=O)N2CCN(c3ncccn3)CC2)c(C(C)C)c1	–	–	·	–	–
